# Source: PubChem BioAssay (Tox21)
# Inconclusive results are not listed. Where a call stands in place of a potency, no number is given. Calls of active or inactive are those of the source. Unless noted, the call rests on the fitted dose curve; in most records, active means well fitted cell-killing curve with a large enough effect in the repeat runs; inconclusive means weak or mixed curves, or effect the other way; inactive means no such curve, though single readings can be large or run the other way.
# Test: qHTS assay for small molecule activators of the heat shock response signaling pathway - cell viability counter screen (AID 743209); further: nearly all actives have a fitted effect of over 50% in size
# Conditions: HSE-bla HeLa viability, CellTiter-Glo luminescence, 5 h; series mostly up to 62.6 µM
# In short: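 Luminescence from CellTiter-Glo, added after the beta-lactamase FRET read, gave the viability signal. Cells were HSE-bla HeLa treated with DMSO-dissolved compounds for 5 h at 37 C following overnight plating.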
row,SMILES,Potency
1,C=CC(=C)CCCC(C)(C)OC(C)=O,inactive
2,Fc1c(F)c(F)c(Br)c(F)c1F,inactive
3,Nc1nc(Cl)nc2c1ncn2[C@@H]1O[C@H](CO)[C@@H](O)[C@@H]1F,inactive
4,CCOC(=O)[C@@H](C)Oc1ccc(Oc2nc3ccc(Cl)cc3o2)cc1,inactive
5,CN(C)C(=O)Nc1ccc(Oc2ccc(Cl)cc2)cc1,inactive
6,CCCCC(CC)CNCC(CC)CCCC (stereo not given),inactive
7,C[Si]1(C)O[Si](C)(C)O[Si](C)(C)O1,inactive
8,Cc1oc(C)c(C(=O)Nc2ccccc2)c1C,inactive
9,CC1(C)C(=O)N(Br)C(=O)N1Cl,inactive
10,CC1CC(O)CC(C)(C)C1 (stereo not given),inactive
11,CCCCCCCCSCCO,inactive

# Test: qHTS assay for small molecule activators of the heat shock response signaling pathway (AID 743210; active means well fitted activation curve with a large enough effect in the signal ratio in the repeat runs, with a control signal flat, not every such curve was filed as active; the % refers to the signal ratio;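 further: HeLa cells with beta-lactamase reporter driven by heat shock elements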)
# Conditions: HeLa HSE-bla reporter, beta-lactamase ratio, 5 h; series mostly up to 62.6 µM
# In short: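 HeLa HSE-bla cells, overnight plating; cpd in DMSO 5 h, 37 C; LiveBLAzer B/G FRET substrate 2.5 h RT; fluorescence intensity read.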
row,SMILES,Potency
1,NCC1CCCC(CN)C1 (stereo not given),inactive
2,O=C(C(=O)c1ccccc1)c1ccccc1,inactive
3,C[N+](C)(C)CCOC(N)=O,inactive
4,c1cnc2c(n1)CCCC2,inactive
5,CCCCCCOC(=O)CCCCCCCC(=O)OCCCCCC,inactive
6,COCCOC,inactive
7,C/C=C(\C)C(=O)OCCC(C)CCC=C(C)C (stereo not given),inactive
8,CC(=N\O)/C(C)=N/O,inactive
9,CC(C)CCCCCOC(=O)CCCCC(=O)OCCCCCC(C)C,inactive
10,CO[C@H]1O[C@H](CO)[C@@H](O)[C@H](O)[C@H]1O,inactive
11,CN1CCN(CCCN2c3ccccc3Sc3ccc(S(=O)(=O)N(C)C)cc32)CC1,inactive
12,O=C(CCCCCCCCC#CI)Oc1ccccc1,inactive
13,CC1=CC(=O)CC(C)(C)C1(O)/C=C/C(C)=C\C(=O)O (stereo not given),inactive
14,CCCC(=O)O[C@]1(C(=O)COC(=O)CC)CC[C@H]2[C@@H]3CCC4=CC(=O)CC[C@]4(C)[C@H]3[C@@H](O)C[C@@]21C,inactive
